According to PubChem BioAssay (Tox21):
Inconclusive results are not listed. The source made the active and inactive calls. The call rests on the fitted dose curve; in most records, active means well fitted cell-killing curve with a large enough effect in the repeat runs; inconclusive means weak or mixed curves; inactive means no such curve, though single readings can be large or run the other way. Residues, ends and D or L forms follow the SMILES beside them.
On the % scale 0 is the no-effect control and ±100 the full control effect.

Assay: qHTS assay to identify small molecule antagonists of the peroxisome proliferator-activated receptor delta (PPARd) signaling pathway - cell viability counter screen (AID 743213); further: nearly all actives have a fitted effect of over 50% in size
Settings: PPARd-bla HEK293H viability, CellTiter-Glo luminescence, 17 h; series mostly up to 62 µM; viability change, negative = cytotoxic: at the top concentration
Source text: U.S. Tox21 Program National Center for Advancing Translational Sciences [NCATS] NIH Chemical Genomics Center [NCGC] U.S. Environmental Protection Agency [EPA] National Institutes of Environmental Health Sciences [NIEHS] National Toxicology Program [NTP] U.S. Food and Drug Administration [FDA] Tox21 Assay Overview: The peroxisome proliferator-activated receptors (PPARs) are lipid-activated transcription factors of the nuclear receptor superfamily with three distinct subtypes namely PPAR alpha, PPAR delta (PPARd) and PPAR gamma. All these subtypes heterodimerizes with Retinoid X receptor (RXR) and have different physiological functions. […] To identify the compounds that inhibit PPAR-delta signaling, GeneBLAzer PPAR delta UAS-bla HEK293H cell line (Invitrogen, Carlsbad, CA, USA) containing a beta-lactamase reporter gene under the control of an Upstream Activator Sequence (UAS) was used to screen the Tox21 compound library. The cytotoxicity of the Tox21 compound library against the PPARd-bla cell line was tested in parallel by measuring the cell viability using CellTiter-Glo assay (Promega, Madison, WI) in the same wells.
Tox21 Assay Protocol Summary: PPARd-bla cells were dispensed at 3000 cells/5uL/well in 1536-well black wall/clear bottom plates using a Multidrop Combi (Thermo Fisher Scientific, Waltham, MA) dispenser. After the assay plates were incubated at 37 C and 5% CO2 for 5 h, 23 nL of compounds dissolved in DMSO, positive controls or DMSO only was transferred to the assay plate by a Pintool station (Kalypsys, San Diego, CA), followed by addition of 1ul L165041 (300 nM, final concentration in the wells). The assay plates were incubated at 37 C for 17 h, and then 1 uL of LiveBLAzerTM B/G FRET substrate was added using a Bioraptr Flying Reagent Dispenser (FRD) workstation (Beckman Coulter, Indianapolis, IN, USA). The assay plates were incubated at room temperature for 2 h and fluorescence intensity was measured by an Envision plate reader (PerkinElmer, Shelton, CT). For cell viability readout that measures cytotoxicity, 3 ul/well of CellTiter-Glo reagent was added into the assay plates using a Bioraptr FRD. After 30 min incubation at room temperature, the luminescence intensity in the plates was measured using a ViewLux plate reader (PerkinElmer).
With `COC(=O)[C@H](Cc1ccccc1)NC(=O)[C@@H](N)CC(=O)O` (H-Asp-Phe-OMe) the outcome was “inactive”. For `N=C(N)c1ccc(OCCCCCOc2ccc(C(=N)N)cc2)cc1`, the outcome was “inactive”. In the case of `O=S(=O)(O)NC1CCCCC1`, the outcome is reported as “inactive”. For `CCOc1ccc(NC(=O)CC(C)O)cc1` (stereo not given), the outcome was “inactive”. With `NC(=O)c1cnccn1` the outcome was “inactive”. For `O=C(O)C(=O)O`, the outcome was “inactive”. For `NNC(=O)c1ccncc1`, the outcome was “inactive”. For `Cc1ccc(O)cc1`, the outcome was “inactive”. With `CC(O)CN(CCN(CC(C)O)CC(C)O)CC(C)O` (stereo not given) the outcome was “inactive”. In the case of `O=C(O)c1cccnc1`, the outcome is reported as “inactive”. In the case of `O=C(c1ccccc1)C(O)c1ccccc1` (stereo not given), the outcome is reported as “inactive”. In the case of `NS(=O)(=O)c1cc(C(=O)O)c(NCc2ccco2)cc1Cl`, the outcome is reported as “inactive”. With `CC(O)C(=O)O` (stereo not given) the outcome was “inactive”. For `CCCCCCCCCCCCCCCC(=O)O`, the outcome was “inactive”. With `NC(N)=O` the outcome was “inactive”. In the case of `Cc1ccccc1C(OCCN(C)C)c1ccccc1` (stereo not given), the “viability change, negative = cytotoxic” value is reported as -16.8% (inactive). For `Cc1cc(=O)[nH]c(=S)[nH]1`, the outcome was “inactive”. For `CCCCC1C(=O)N(c2ccccc2)N(c2ccccc2)C1=O`, the outcome was “inactive”. For `CC(=O)Nc1nnc(S(N)(=O)=O)s1`, the outcome was “inactive”. With `CCCC(O)C(CC)CO` (stereo not given) the outcome was “inactive”. For `O=S(=O)(O)c1ccc2cc(O)ccc2c1`, the outcome was “inactive”. For `O=C1NC(=O)c2ccccc21`, the outcome was “inactive”. With `CC(=O)NS(=O)(=O)c1ccc(N)cc1` the outcome was “inactive”. In the case of `Oc1ccc(/C=C/c2cc(O)cc(O)c2)cc1`, the “viability change, negative = cytotoxic” value is reported as 16.4% [at 80.4 µM] (inactive). For `Nc1ccc(S(=O)(=O)c2ccc(N)cc2)cc1`, the outcome was “inactive”. In the case of `O=C(O)CCCCC(=O)O`, the outcome is reported as “inactive”. With `Cn1cc[nH]c1=S` the outcome was “inactive”. For `O=C(O)c1cccc([N+](=O)[O-])c1`, the outcome was “inactive”. For `O=c1ccc2ccccc2o1`, the outcome was “inactive”. With `O=C(O)CCCCCCCC(=O)O` the outcome was “inactive”. With `CC(C)[C@@H]1CC[C@@H](C)C[C@H]1O` the outcome was “inactive”. In the case of `O=C(O)c1[nH]n(-c2ccc(S(=O)(=O)O)cc2)c(=O)c1N=Nc1ccc(S(=O)(=O)O)cc1`, the outcome is reported as “inactive”. For `O=C(O)c1cc(N=Nc2ccc(S(=O)(=O)Nc3ccccn3)cc2)ccc1O`, the outcome was “inactive”. For `O=C(c1ccccc1)c1ccccc1`, the outcome was “inactive”. In the case of `O=C(O)CS`, the outcome is reported as “inactive”. For `NC(=O)NC1NC(=O)NC1=O` (stereo not given), the outcome was “inactive”. With `O=C(O)/C=C\C(=O)O` the outcome was “inactive”. For `CC(O)CO` (stereo not given), the outcome was “inactive”. With `C[C@]12C=CC(=O)C=C1CC[C@@H]1[C@@H]2[C@@H](O)C[C@@]2(C)[C@H]1CC[C@]2(O)C(=O)CO` the outcome was “inactive”. In the case of `C/C=C/c1ccc(OC)cc1`, the outcome is reported as “inactive”.
